High-throughput results deposited in PubChem by National Center for Advancing Translational Sciences (NCATS).
Many of the other results were omitted from the sample, so hits are more common in it than they were.
Methyltransferases = Primary Screen for Target Class Profiling of Small Molecule Inhibitors of Methyltransferases; purified enzyme, MTase-Glo SAH luminescence; stronger effect = lower value; calls only at 40 µM; 3.9% of 25,000 active; AID 1745853, 2022; call rule not given here
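Each enzyme was assayed with SAM and its substrate. SAH formation detected by MTase-Glo luminescence; single-point 40 uM screen[…].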
An asterisk follows results filed as active; i = inactive; + = active, no number. On the % scale 0 is the no-effect control and ±100 the full control effect.

SMILES	Methyltransferases
COc1cc(NC(=O)N2Cc3ccccc3-n3cccc3C2c2ccc(F)cc2)cc(OC)c1 (stereo unspecified)	i
COc1cccc(CNC(=O)N2Cc3ccccc3-n3cccc3C2c2cc(F)cc(F)c2)c1 (stereo unspecified)	i
Cn1nc(-c2ccc(F)cc2)cc1[C@H]1CN2CC[C@H]1C[C@@H]2CNC(=O)c1cccs1	i
NNC(=O)c1ccc(O)cc1	i
COc1cccc(NC(=O)N2Cc3ccccc3-n3cccc3C2c2ccc(SC)cc2)c1 (stereo unspecified)	i
O=C(Nc1ccc(Br)cc1F)N1Cc2ccccc2-n2cccc2C1c1cccs1 (stereo unspecified)	i
CCc1ccc(C2c3cccn3-c3ccccc3CN2C(=O)Nc2ccc(C)cc2C)cc1 (stereo unspecified)	i
CN(C)c1ccc(C2c3cccn3-c3ccccc3CN2C(=O)Nc2cccc(Cl)c2)cc1 (stereo unspecified)	i
CCc1ccc(C2c3cccn3-c3ccccc3CN2C(=O)Nc2cccc(C)c2C)cc1 (stereo unspecified)	i
CCOc1ccc(NC(=O)N2Cc3ccccc3-n3cccc3C2c2ccc(OCC)cc2)cc1 (stereo unspecified)	i
COc1ccc(-c2cc([C@H]3CN4CC[C@H]3C[C@@H]4COC(=O)NC3CCCCC3)nc(C)n2)cc1	i
CCOc1ccc(C2c3cccn3-c3ccccc3CN2C(=O)Nc2ccccc2C)cc1 (stereo unspecified)	i
CN(N=O)c1cc(O)ccc1O	+
CCc1ccc(C2c3cccn3-c3ccccc3CN2C(=O)Nc2ccccc2C(F)(F)F)cc1 (stereo unspecified)	i
Cc1ccc(C2c3cccn3-c3ccccc3CN2C(=O)Nc2ccc(Br)cc2)cc1 (stereo unspecified)	i
[Cl-].[Cl][Pt].[NH2-].[NH2-].c1ccncc1	+
CN(CCc1ccccn1)C[C@H]1CN2CC[C@H]1C[C@@H]2CNC(=O)c1ccco1	i
c1ccc2c(N3CCNCC3)cccc2c1	+
CCc1ccc(C2c3cccn3-c3ccccc3CN2C(=O)Nc2cccc(C(F)(F)F)c2)cc1 (stereo unspecified)	i
CCc1ccccc1NC(=O)N1Cc2ccccc2-n2cccc2C1c1cccs1 (stereo unspecified)	i
COc1ccccc1NC(=O)N1Cc2ccccc2-n2cccc2C1c1ccc(N(C)C)cc1 (stereo unspecified)	i
O=C(NCc1ccco1)N1Cc2ccccc2-n2cccc2C1c1ccc(Cl)cc1 (stereo unspecified)	i
Cc1ccc(NC(=O)N2Cc3ccccc3-n3cccc3C2c2cccs2)cc1 (stereo unspecified)	i
COc1ccc(C2c3cccn3-c3ccccc3CN2C(=O)Nc2cccc(OC)c2)cc1 (stereo unspecified)	i
CCCNC(=O)N1Cc2ccccc2-n2cccc2C1c1cccs1 (stereo unspecified)	i
SMILES	Methyltransferases
COc1ccc(NC(=O)N2Cc3ccccc3-n3cccc3C2c2ccc(F)cc2)c(OC)c1 (stereo unspecified)	i
COc1ccc(NC(=O)N2Cc3ccccc3-n3cccc3C2c2ccccc2)cc1OC (stereo unspecified)	i
CC(=O)C1=C(O)[C@@H]2[C@H]3c4c[nH]c5cccc(c45)C[C@H]3C(C)(C)N2C1=O	+
N#Cc1cn([C@@H]2O[C@H](CO)[C@H](O)[C@@H]2O)c2ncnc(N)c12	+
CCc1ccc(C2c3cccn3-c3ccccc3CN2C(=O)Nc2ccccc2CC)cc1 (stereo unspecified)	i
COC(=O)c1ccc(NC(=O)N2Cc3ccccc3-n3cccc3C2c2ccc(OC)c(OC)c2)cc1 (stereo unspecified)	i
O=C(NCCc1ccccc1)N1Cc2ccccc2-n2cccc2C1c1cccs1 (stereo unspecified)	i
C[C@H]1CCC[C@H](O)CCC/C=C/c2cc(O)cc(O)c2C(=O)O1	+
CC(C)[C@@H](CN1CC[C@@](C)(c2cccc(O)c2)[C@@H](C)C1)NC(=O)[C@H]1Cc2ccc(O)cc2CN1	i
NCCc1ccc(O)cc1	+
CCCN1CCO[C@@H]2c3cc(O)ccc3OC[C@H]21	i
CCOc1ccccc1NC(=O)N1Cc2c(C)cc(C)nc2-n2cccc2C1c1ccc(F)cc1 (stereo unspecified)	i
CCc1ccccc1NC(=O)N1Cc2ccccc2-n2cccc2C1c1ccc(OC)cc1 (stereo unspecified)	i
O=c1ccc2[nH]cc(C3=CCNCC3)c2[nH]1	+
CC1c2cccn2-c2ccccc2CN1C(=O)Nc1ccc(F)cc1 (stereo unspecified)	i
Cc1ccc(NC(=O)N2Cc3ccccc3-n3cccc3C2C)c(Cl)c1 (stereo unspecified)	i
Cc1cccc(C2c3cccn3-c3ccccc3CN2C(=O)Nc2ccccc2F)c1 (stereo unspecified)	i
CC(C)NC(=O)N1Cc2ccccc2-n2cccc2C1C (stereo unspecified)	i
